The structures appear in SMILES notation. About 83,000 compounds went through this panel and 20% of them were active in at least one assay; those are over-represented in the sample as a whole.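 Plates (96-well) were seeded with cells, treated with compound at one concentration, and incubated for 48 hours before percent growth was determined.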 Active and inactive are the calls of the source.

The test system of the assay is NCI-H460 lung. As to the kind of experiment: NCI-60 one-dose screen, 48 h (100 = growth as untreated, 0 = no growth, -100 = all killed). Conditions: 10 µM unless noted. Here is the method: Growth inhibition of the NCI-H460 human Non-Small Cell Lung tumor cell line is measured as a screen for anti-cancer activity. Cells are grown in 96 well plates and exposed to the test compound for 48 hours. Compounds are tested at a single concentration, which is 10^-5 M for most compounds. The reported endpoint is percent growth (GI% or GIPRCNT), where numbers from 0 - 100% represent growth inhibition, and numbers from -100% - 0 represent cell death. For example, a value of 40 represents 60% growth inhibition. A value of 0 means no net growth occurred over the course of the experiment. A value of -40 indicates 40% of cells at the beginning of the experiment died by the end of the experiment. A value of -100 means all cells are dead at the end of the experiment.
NCI-60 Human Tumor Cell Lines Screen was performed using the standard one-dose NCI protocol, which is described in more detail at https://dtp.cancer.gov/discovery_development/nci-60/default.htm.
Compounds with GIPRCNT values below 10 were considered active. Activity score was based on GIPRCNT using the following formula: […]
Score is 0 for GIPRCNT values of 100 or above, 50 for GIPRCNT values of 0, and 100 for GIPRCNT values of -100.
Regarding `O=C(NS(=O)(=O)c1ccccc1)n1cc(-c2ccncc2)c(-c2ccc(Cl)c(O)c2)n1`, the growth is 107% (inactive). For `Cc1ccc(-c2cc3nc(C(Cl)Cl)nc(-c4ccccc4C)n3n2)cc1` the value was 81.4% (inactive). The same measure for `N#Cc1c(Nc2ccccc2)nc2n(c1=O)-c1ccccc1Sc1ccccc1-2`: 90.7% (inactive).

`O=C1CCCCC1(c1ccccc1)c1ccccc1`: the growth is 103% (inactive). The same measure for `O=c1[nH]c2ccc(Br)cc2c2c1C(c1ccc(Cl)cc1)c1c(ncn3nc(-c4ccco4)nc13)O2` (stereo not given): 85.1% (inactive).

Turning to `Oc1ccc2cc(Br)ccc2c1-c1c(O)ccc2cc(Br)ccc12`, the growth was 8.23% (active). As to `CC(C)(C)Nc1c(-c2cccs2)nc2ncccn12`, the growth was 102% (inactive). In the case of `O=C(N/N=C/C=C\c1ccccc1)C(=O)N/N=C/C=C/c1ccccc1`, the growth is 117% (inactive). For `C=CCSc1n[nH]c(-c2cccs2)n1` the value was 107% (inactive).

As for `CCO/C=N/C1=C(C#N)C(c2ccc(Cl)cc2)c2c(c3ccc(C)cc3[nH]c2=O)O1` (stereo not given), the growth was 95% (inactive).

`O=S(=O)(NCCNc1nccc(-c2c(-c3ccc(O)cc3)nc3sccn23)n1)c1cccc2ccccc12`: the growth was 106% (inactive). For `C=C1CCC[C@]2(C)CCC[C@H](C)[C@@H](OC(C)=O)[C@@H]3OC(=O)C(=C)[C@@H]3C[C@H]1O2` the value was 74.7% (inactive); for `CC12CCC3C4(C)COC(c5ccco5)OC4CCC3(C)C1CC(C1=CCOC1=O)O2` (stereo not given), 102% (inactive).

Take `COC(=O)c1cc(=O)nc(N/N=C/c2ccco2)s1`: the growth was 106% (inactive).

Take `COc1ccc(-c2ccc(-c3ccc(C(=N)N)s3)s2)cc1Cl`: the growth is -36.5% (active).

As to `CC(C)(C)NCCC(O)c1cc2c(Cl)cc(Cl)cc2c2cc(C(F)(F)F)ccc12` (stereo not given), the growth was -73.6% (active). The same measure for `CCCCN(CCCC)c1ccc(C(=N)c2ccc(N(CCCC)CCCC)cc2)cc1`: -85.9% (active); for `COc1ccc(-c2cnnn2-c2nonc2-n2cccc2)cc1OC`: 40.7% (inactive); for `Cc1ccc(C(=O)C2=Cc3cc4ccccc4n3Cc3cnnn32)cc1`: 108% (inactive). As to `O=S(=O)(CC(O)(c1ccccc1)c1ccccc1)CC(O)(c1ccccc1)c1ccccc1`, the growth was 77.6% (inactive). For `COc1cc(-c2nn(-c3cccc(NC(=O)Nc4ccc(Cl)c(C(F)(F)F)c4)c3)cc2-c2ccncc2)ccc1Cl` the value was 1.7% (active); for `C=C1c2nc3ccccc3n2C=C(c2ccc(Cl)cc2)N1Cc1ccccc1`, 88.2% (inactive); for `NC(N)=N/N=C/c1ccc(-c2ccc(-c3cc(Cl)cc(Cl)c3)s2)cc1`, -35.7% (active). The same measure for `Cn1cnc2c(N3CCN(C(=O)OCc4ccc5c(Cl)cc(Cl)c(O)c5n4)CC3)nc(Cl)nc21`: 27.6% (inactive). For the molecule `CC(C)CSc1nc(NN)c(C#N)c(-c2ccccc2)n1`, the growth is 97.4% (inactive). For `COc1ccc(-n2c(-c3ccccc3)c(-c3ccccc3)c3c(SCC(=O)N/N=C/c4ccc(Cl)cc4)ncnc32)cc1` the value was 102% (inactive). For `CCN1CCN(CC(=O)N2c3cccc4cccc(c34)N(C(=O)CN3CCN(CC)CC3)C2c2cn(-c3ccccc3)nc2-c2cccc([N+](=O)[O-])c2)CC1` the value was -37.9% (active). The same measure for `COc1cc(Nc2nc(N[C@H]3CCCC[C@@H]3N)nc3cc[nH]c(=O)c23)cc(OC)c1`: 27.6% (inactive); for `Cc1ccc(S(=O)(=O)NCCNc2nccc(-c3c(-c4ccc(O)cc4)nc4sccn34)n2)cc1`: 106% (inactive); for `S=c1[nH]nc(-c2cc3ccc2CCc2ccc(cc2)CC3)n1C1CC1`: 103% (inactive). Consider `N[C@H]1CN(C(=O)c2cc3cc(Br)c(F)c(F)c3[nH]2)C[C@@H]1O`, for which the growth is 107% (inactive). Regarding `COc1ccc(Nc2nn3c(-c4ccccc4)cc(-c4ccccc4)nc3c2C(N)=O)c(OC)c1`, the growth was 20.3% (inactive). The same measure for `COC(=O)c1cccc2c1N(C)c1c(cccc1C(=O)OC)CC2`: 117% (inactive); for `COc1ccc(C(=O)n2nc(/C=C/c3ccc(O)c(OC)c3)cc2/C=C/c2ccc(O)c(OC)c2)cc1`: 4.37% (active). The same measure for `COc1ccc(C2=Nn3c(nnc3-n3nc(C)cc3C)SC2)cc1`: 4.1% (active). For `c1cc2[nH]ncc2cc1-c1nc2ccc3[nH]ncc3c2c2c1CCC2` the value was 31.5% (inactive); for `CNc1ccc(Br)c2c1C(=O)c1ccccc1C2=O`, 105% (inactive). As for `Cn1ccc(=O)c(S(N)(=O)=O)c1`, the growth was 102% (inactive). As for `CCCCCCCCCCCCNC(=O)[C@H]1CSC(c2cc(Br)cs2)N1` (stereo not given in full), the growth is -48.4% (active). As for `O=C(Nc1cccc(-n2cc(-c3ccncc3)c(-c3ccc(Cl)c(O)c3)n2)c1)Nc1ccc(Cl)c(Cl)c1`, the growth was 6.5% (active).

(Values after PubChem BioAssay (NCI).)
